Results on seven molecules are retold here after PubChem BioAssay (Tox21).

A number with no mark means an inactive call. Records with an inconclusive call do not appear. Active and inactive are the calls of the source. Unless noted, the call rests on the fitted dose curve; in most records, active means well fitted curve in the direction sought with a large enough effect in the repeat runs; inconclusive means weak or mixed curves; inactive means no such curve, though single readings can be large; an effect the other way counts as inactive or inconclusive.

Test [1] can be described thus: qHTS assay to identify small molecule antagonists of the constitutive androstane receptor (CAR) signaling pathway - cell viability counter screen (AID 1224837). Further: nearly all actives have a fitted effect of over 45% in size. Further: potency means the concentration at half of the fitted maximal effect. In short, it runs like this: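 CITCO at 50 nM final was added alongside compounds (15 concentrations) to double-stable hCAR/CYP2B6-2.2kb HepG2 cells. Following 23 hr at 37 C, cell viability was quantified by CellTiter-Fluor fluorescence intensity.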
(Quantitative high-throughput screening tests each substance at several concentrations.)

The target of test [2] is Nuclear receptor subfamily 1 group I member 3 (Homo sapiens) (UniProt Q14994). Put plainly: qHTS assay to identify small molecule antagonists of the constitutive androstane receptor (CAR) signaling pathway (AID 1224838). Further: nearly all actives have a fitted effect of over 40% in size. Further: potency means the concentration at half of the fitted maximal effect. In short, it runs like this:
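Inhibition of CITCO-driven (50 nM final) CYP2B6 reporter expression is measured in HepG2 cells stably carrying hCAR. Fifteen compound concentrations are applied for 24 h at 37 C, followed by luciferase luminescence.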

Test [3] shares this target. As to the kind of experiment: qHTS assay to identify small molecule agonists of the constitutive androstane receptor (CAR) signaling pathway (AID 1224839). Further: on the % scale 0 is the no-effect control and ±100 the full control effect; nearly all actives have a fitted effect of over 15% in size. In short, it runs like this:
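HepG2 cells stably co-transfected with hCAR and a CYP2B6-2.2kb luciferase reporter; compounds at 15 concentrations with 0.75 uM PK11195 present. After 24 hr at 37 C, luciferase read by ONE-Glo luminescence.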

Test [4] is described as follows: qHTS assay to identify small molecule agonists of H2AX (AID 1224845; active means well fitted activation curve with a large enough effect in the signal ratio in the repeat runs, not every such curve was filed as active; the % refers to the signal ratio; further: potency means the concentration at half of the fitted maximal effect). In short, it runs like this: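 Phospho-H2AX Ser139 measured by HTRF (ex 320 nm; em 665 and 620 nm) after 24 hr antibody incubation. Compounds, 15 concentrations, 0.76% DMSO, were applied to CHO-K1 cells for 3hr at 37C before lysis.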
A short description of test [5]: qHTS assay to identify small molecule agonists of H2AX - cell viability counter screen (AID 1224847; calls by dose curve; further: nearly all actives have a fitted effect of over 30% in size; further: potency means the concentration at half of the fitted maximal effect). The gist of the method: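 CHO-K1 cells plated overnight at 37C, then exposed 3 h at 37C to compounds at 15 concentrations (0.76% DMSO final). Viability by CellTiter-Glo luminescence after 30 min at room temperature.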
The nature of test [6]: qHTS RealTime-Glo MT Cell Viability Assay in HEK293 cells - 32 hour (AID 1224868). Further: potency means the concentration at half of the fitted maximal effect; nearly all actives have a fitted effect of over 50% in size. In short, it runs like this: (§1)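 HEK293 cells were seeded at 600 cells/well together with NanoLuc luciferase and cell-permeant prosubstrate, preincubated 5 h at 37 C/5% CO2, then given compound in DMSO by pintool. Luminescence from viable-cell prosubstrate reduction was read repeatedly over 40 h.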

Test [7] in a line: A CellTox Green Cytotoxicity Assay to monitor cytotoxicity in HEK293 cells - 0 hour (AID 1224869). Further: on the % scale 0 is the no-effect control and ±100 the full control effect; nearly all actives have a fitted effect of over 50% in size. In short, it runs like this: (§2)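 Real-time, in one plate: 600 HEK293 cells/well with dead-cell DNA dye, pinned compound after 5 h, 37 C incubation over 40 h; viable cells give no appreciable fluorescence.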
Test [8] is described as follows: A CellTox Green Cytotoxicity Assay to monitor cytotoxicity in HEK293 cells - 40 hour (AID 1224871). Further: nearly all actives have a fitted effect of over 45% in size. Further: potency means the concentration at half of the fitted maximal effect. In short, it runs like this:
as §2

Test [9] in a line: qHTS RealTime-Glo MT Cell Viability Assay in HEK293 cells - 16 hour (AID 1224872). Further: potency means the concentration at half of the fitted maximal effect; nearly all actives have a fitted effect of over 50% in size. In short, it runs like this:
as §1

Test [10] is described as follows: qHTS assay to identify small molecule antagonists of the estrogen related receptor signaling pathway with the pleiotropic PPARgamma coactivator (PGC) from Tox21 10K library - cell viability counter screen (AID 1224840; active means well fitted cell-killing curve with a large enough effect in the repeat runs, not every such curve was filed as active; further: potency means the concentration at half of the fitted maximal effect; nearly all actives have a fitted effect of over 40% in size). In short, it runs like this: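 Readout: fluorescence intensity from CellTiter-Fluor after 30 min at 37 C/5% CO2. Preceded by 17.5 h treatment of PGC/ERR cells with DMSO-dissolved compounds, added 6 h post-seeding.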

The nature of test [11]: qHTS assay to identify small molecule agonists of the hypoxia (HIF-1) signaling pathway - cell viability counter screen (AID 1224844; calls by dose curve; further: nearly all actives have a fitted effect of over 50% in size; further: potency means the concentration at half of the fitted maximal effect). The gist of the method: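 In this counter screen, HRE-bla ME-180 cell viability after 17 hrs of compound exposure at 37C was read by CellTiter-Glo luminescence, multiplexed with the beta-lactamase reporter measurement.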
The nature of test [12]: qHTS RealTime-Glo MT Cell Viability Assay in HepG2 cells - 24 hour (AID 1224867). The gist of the method: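 HepG2 cells were seeded at 600 cells/well together with NanoLuc luciferase and a cell-permeant prosubstrate, preincubated 5 h at 37 C/5% CO2, then pin-dosed with compounds in DMSO. Nonlytic luminescence from viable cells was read at each time point.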
A short description of test [13]: qHTS RealTime-Glo MT Cell Viability Assay in HepG2 cells - 40 hour (AID 1224870). In short, it runs like this: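 Real-time viability: cells seeded at 600 per well together with NanoLuc and cell-permeant prosubstrate, compounds added after 5 h incubation. Luminescence tracked at 0, 8, 16, 24, 32 and 40 h of exposure.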
A short description of test [14]: qHTS assay to identify small molecule agonists of the estrogen related receptor signaling pathway with the pleiotropic PPARgamma coactivator (PGC) from Tox21 10K library (AID 1224842). Further: on the % scale 0 is the no-effect control and ±100 the full control effect; nearly all actives have a fitted effect of over 15% in size. The gist of the method:
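Luminescence from One-Glo (30 min, room temperature) measured after PGC/ERR cells had 18 h at 37 C with pinned compound (23 nL in DMSO). Cells had been seeded at 2,000 per well and pre-incubated 6 h.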

Test [15] in a line: qHTS assay to identify small molecule antagonists of the estrogen related receptor (ERR) signaling pathway from Tox21 library (AID 1224848). The gist of the method:
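Luciferase luminescence (ONE-Glo, 30 min room temperature) was the read-out. Cells of the NTP-supplied ERR line, 2,000 per well, were given 6 h at 37 C before compound addition in DMSO and 18 h exposure at 37 C.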

Test [16] is described as follows: qHTS assay to identify small molecule agonists of the estrogen related receptor (ERR) signaling pathway from Tox21 library (AID 1224849; calls by dose curve; further: on the % scale 0 is the no-effect control and ±100 the full control effect; nearly all actives have a fitted effect of over 15% in size). As to conditions: ERR reporter cell line, ONE-Glo luciferase, 18 h. In short, it runs like this: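 Luciferase activity in ERR pathway reporter cells served as the agonist readout; exposure lasted 18 h at 37 C, with ONE-Glo detection after 30 min at room temperature.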

Test [17] can be described thus: qHTS assay to identify small molecule antagonists of the estrogen related receptor signaling pathway with the pleiotropic PPARgamma coactivator (PGC) from Tox21 10K library (AID 1224841; call rule not given here). The gist of the method: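 One-Glo luminescence, measured after half an hour at room temperature, quantified reporter output of PGC/ERR cells. These had been plated at 2,000 per well, incubated 6 h, dosed with compounds in DMSO, then kept 18 h at 37 C.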

Where [18] appears, read: at 92.4 µM (top of the series) unless noted.

Chain of Nuclear receptor subfamily 1 group I member 3 (Homo sapiens) (Q14994 whole entry, looked up): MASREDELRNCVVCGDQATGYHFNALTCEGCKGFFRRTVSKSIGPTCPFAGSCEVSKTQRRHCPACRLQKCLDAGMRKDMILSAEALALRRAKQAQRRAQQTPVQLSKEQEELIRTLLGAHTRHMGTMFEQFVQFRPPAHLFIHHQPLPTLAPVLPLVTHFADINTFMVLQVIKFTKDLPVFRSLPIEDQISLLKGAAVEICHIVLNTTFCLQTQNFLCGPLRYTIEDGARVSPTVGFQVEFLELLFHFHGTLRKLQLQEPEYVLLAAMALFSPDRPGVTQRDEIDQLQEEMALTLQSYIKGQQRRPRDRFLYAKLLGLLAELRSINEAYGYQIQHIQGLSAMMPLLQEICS

`CCN(Cc1cccnc1)C(=O)c1cccc(Cl)c1[C@]1(C)C(=O)N(Cc2ccc(OC)cc2OC)c2ccc(Cl)cc21`: the Potency entry in test [1], in [2], in [3], in test [4], in test [5] and in test [7] was “inactive” throughout. The Potency result in test [8] was “inactive”. For the same molecule, the figures for the Potency in [6] and in test [9] were 20.4 µM (active) and 22.9 µM (active), respectively.

For the molecule `CCOC(=O)O[C@H](C)OC(=O)c1ccc2c(c1)cc(C(=O)NC1CCN(C(C)C)CC1)n2Cc1cc(-c2ccc(Cl)s2)on1`, the Potency in [1] was 64.1 µM (active); in [2], 64.1 µM (active); in test [10], 22.7 µM (active); in test [11], 28.9 µM (active); in test [4], 42 µM (active); in test [5], 37.5 µM (active). The Potency in [12] was 11.5 µM (active); in [6], 11.5 µM (active); in test [13], 10.2 µM (active); in test [8], 18.2 µM (active); in test [9], 10.2 µM (active). Besides, the Potency entry in test [3] and in [7] was “inactive” throughout.

Consider `CCCCCCCC/C=C/CCCCCCCC1=NCCN1CCO`, for which the Potency is 68.6 µM (active) in test [1]; 61.1 µM (active) in [2]; 54.9 µM (active) in [11]; 101 µM (active) in [5]; 54.5 µM (active) in test [15]; 17.4 µM (active) in test [12]. The Potency in [6] was 19.5 µM (active); in test [13], 17.4 µM (active); in [8] it was 30.9 µM (active); in test [9] it was 21.9 µM (active). In addition, the Potency entry in [3], in [14], in test [4] and in [7] was “inactive” throughout. Besides, the activity change, positive = activation in test [16] (setting [18]) was -79.9%.

As to `Oc1cccc(-c2c3nc(c(-c4cccc(O)c4)c4ccc([nH]4)c(-c4cccc(O)c4)c4nc(c(-c5cccc(O)c5)c5ccc2[nH]5)CC4)C=C3)c1`, the values for the Potency in test [1], in [10] and in test [9] were 5.31 µM (active), 10.6 µM (active) and 23.9 µM (active), respectively. Also, the Potency entry in test [2], in test [3], in test [11], in [7] and in test [8] was “inactive” in each case.

Take `CC1=C(C(=O)OC(C)C)C(c2cccc([N+](=O)[O-])c2)C(C(=O)OC2CN(C(c3ccccc3)c3ccccc3)C2)=C(N)N1` (configuration not stated): the Potency in test [1] is 29.8 µM (active); in test [10] it was 29.8 µM (active); in test [17], 26.6 µM (active); in [11], 6.74 µM (active); in test [5] it was 55.2 µM (active); in test [15] it was 26.6 µM (active). The values for the Potency in test [12] and in [13] were 21.3 µM (active) and 23.9 µM (active), respectively. The Potency entry in test [3], in [14], in [7] and in test [8] was “inactive” throughout. In [16] (setting [18]), the activity change, positive = activation is -68.1% [at 42.5 µM].

With `Oc1ccc(Cl)cc1Sc1cc(Cl)ccc1O`, the activity change, positive = activation was -51.1% in test [16] (at 42.5 µM (top of the series)) and -52% in test [16] (at 92.4 µM (top of the series)).

As for `Clc1ccccc1C(c1ccccc1)(c1ccccc1)n1ccnc1`, the values for the activity change, positive = activation in test [16] (at 42.5 µM (top of the series)) and in [16] (at 92.4 µM (top of the series)) were -60.3% and -72.6%, respectively.
